# According to article PMC11006913:
# Positions count from the first letter of the chain named.
# Assays:
# Test in all cases: PBM; 200 nM protein, PBS
# Conditions in all cases: dsDNA, one strand shown
# [1] = target: T1, NKX2-6 (Homo sapiens, UniProt A6NCS4 118-204)
# T1 sequence: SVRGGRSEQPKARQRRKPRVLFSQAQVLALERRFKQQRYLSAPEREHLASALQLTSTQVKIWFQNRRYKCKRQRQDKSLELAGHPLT
# [2] = target: T2, NKX2-6 (Homo sapiens, UniProt A6NCS4 118-204, F151L)
# T2 sequence: T1 sequence with F34L
# [3] = target: PITX2 (Homo sapiens, UniProt Q99697 72-157)
# [4] = target: VAX1 (Homo sapiens, UniProt Q5SQQ9 86-172)
# [5] = target: VAX1 (Homo sapiens, UniProt Q5SQQ9 86-172, T142I)
# [6] = target: VAX1 (Homo sapiens, UniProt Q5SQQ9 86-172, K157R)
# Chain of VAX1 (Homo sapiens, UniProt Q5SQQ9 86-172, K157R) (Q5SQQ9 86-172 K157R): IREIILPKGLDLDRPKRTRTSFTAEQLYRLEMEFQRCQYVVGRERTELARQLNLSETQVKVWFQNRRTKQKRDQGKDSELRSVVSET
# Chain of VAX1 (Homo sapiens, UniProt Q5SQQ9 86-172, T142I) (Q5SQQ9 86-172 T142I): as the sequence (Q5SQQ9 86-172 K157R) above, with T57I, R72K counted along it
# Chain of VAX1 (Homo sapiens, UniProt Q5SQQ9 86-172) (Q5SQQ9 86-172): as the sequence (Q5SQQ9 86-172 K157R) above, with R72K counted along it
sequence,measurement,setting,value
CCGCGCGG,binding signal,[1],"9.66 upbm affinity estimate (log intensity, higher = more binding, comparable within an allelic series)"
same,binding signal,[2],"9.56 upbm affinity estimate (log intensity, higher = more binding, comparable within an allelic series)"
ACGGGACT,binding signal,[1],"9.76 upbm affinity estimate (log intensity, higher = more binding, comparable within an allelic series)"
same,binding signal,[2],"9.42 upbm affinity estimate (log intensity, higher = more binding, comparable within an allelic series)"
GAAGAGCA,binding signal,[1],"11.4 upbm affinity estimate (log intensity, higher = more binding, comparable within an allelic series)"
same,binding signal,[2],"9.71 upbm affinity estimate (log intensity, higher = more binding, comparable within an allelic series)"
CTGTGGCC,binding signal,[1],"9.24 upbm affinity estimate (log intensity, higher = more binding, comparable within an allelic series)"
same,binding signal,[3],"7.86 upbm affinity estimate (log intensity, higher = more binding, comparable within an allelic series)"
same,binding signal,[2],"9.38 upbm affinity estimate (log intensity, higher = more binding, comparable within an allelic series)"
CAGGCACA,binding signal,[1],"9.47 upbm affinity estimate (log intensity, higher = more binding, comparable within an allelic series)"
same,binding signal,[2],"9.38 upbm affinity estimate (log intensity, higher = more binding, comparable within an allelic series)"
AACACGCC,binding signal,[1],"9.5 upbm affinity estimate (log intensity, higher = more binding, comparable within an allelic series)"
same,binding signal,[2],"9.31 upbm affinity estimate (log intensity, higher = more binding, comparable within an allelic series)"
CCGGGTCC,binding signal,[1],"9.7 upbm affinity estimate (log intensity, higher = more binding, comparable within an allelic series)"
same,binding signal,[2],"9.17 upbm affinity estimate (log intensity, higher = more binding, comparable within an allelic series)"
CCTTAAGA,binding signal,[1],"12.4 upbm affinity estimate (log intensity, higher = more binding, comparable within an allelic series)"
same,binding signal,[2],"10.1 upbm affinity estimate (log intensity, higher = more binding, comparable within an allelic series)"
TGGTACCA,binding signal,[1],"9.64 upbm affinity estimate (log intensity, higher = more binding, comparable within an allelic series)"
same,binding signal,[2],"9.28 upbm affinity estimate (log intensity, higher = more binding, comparable within an allelic series)"
GTTCCACA,binding signal,[1],"9.21 upbm affinity estimate (log intensity, higher = more binding, comparable within an allelic series)"
same,binding signal,[2],"9.42 upbm affinity estimate (log intensity, higher = more binding, comparable within an allelic series)"
CGCTCGGC,binding signal,[1],"9.08 upbm affinity estimate (log intensity, higher = more binding, comparable within an allelic series)"
same,binding signal,[4],"6.93 upbm affinity estimate (log intensity, higher = more binding, comparable within an allelic series)"
same,binding signal,[2],"9.38 upbm affinity estimate (log intensity, higher = more binding, comparable within an allelic series)"
same,binding signal,[5],"6.99 upbm affinity estimate (log intensity, higher = more binding, comparable within an allelic series)"
same,binding signal,[6],"6.71 upbm affinity estimate (log intensity, higher = more binding, comparable within an allelic series)"
ATGCCCTG,binding signal,[1],"9.6 upbm affinity estimate (log intensity, higher = more binding, comparable within an allelic series)"
same,binding signal,[2],"9.34 upbm affinity estimate (log intensity, higher = more binding, comparable within an allelic series)"
CAGCTCAG,binding signal,[1],"9.47 upbm affinity estimate (log intensity, higher = more binding, comparable within an allelic series)"
same,binding signal,[2],"9.39 upbm affinity estimate (log intensity, higher = more binding, comparable within an allelic series)"
CGGGACGC,binding signal,[1],"9.53 upbm affinity estimate (log intensity, higher = more binding, comparable within an allelic series)"
same,binding signal,[2],"9.25 upbm affinity estimate (log intensity, higher = more binding, comparable within an allelic series)"
CCGCGTTC,binding signal,[1],"9.4 upbm affinity estimate (log intensity, higher = more binding, comparable within an allelic series)"
same,binding signal,[2],"9.39 upbm affinity estimate (log intensity, higher = more binding, comparable within an allelic series)"
AAGGGTCA,binding signal,[1],"11.8 upbm affinity estimate (log intensity, higher = more binding, comparable within an allelic series)"
same,binding signal,[2],"10 upbm affinity estimate (log intensity, higher = more binding, comparable within an allelic series)"
GTTAAGTA,binding signal,[1],"13.5 upbm affinity estimate (log intensity, higher = more binding, comparable within an allelic series)"
same,binding signal,[2],"10.8 upbm affinity estimate (log intensity, higher = more binding, comparable within an allelic series)"
GATACTTA,binding signal,[1],"13.3 upbm affinity estimate (log intensity, higher = more binding, comparable within an allelic series)"
same,binding signal,[2],"10.5 upbm affinity estimate (log intensity, higher = more binding, comparable within an allelic series)"
CGCGGTCA,binding signal,[1],"9.54 upbm affinity estimate (log intensity, higher = more binding, comparable within an allelic series)"
same,binding signal,[2],"9.33 upbm affinity estimate (log intensity, higher = more binding, comparable within an allelic series)"
CGTCTGGC,binding signal,[1],"9.46 upbm affinity estimate (log intensity, higher = more binding, comparable within an allelic series)"
same,binding signal,[2],"9.41 upbm affinity estimate (log intensity, higher = more binding, comparable within an allelic series)"
ACACGCGG,binding signal,[1],"9.54 upbm affinity estimate (log intensity, higher = more binding, comparable within an allelic series)"
same,binding signal,[2],"9.38 upbm affinity estimate (log intensity, higher = more binding, comparable within an allelic series)"
CGTCGGAC,binding signal,[1],"9.07 upbm affinity estimate (log intensity, higher = more binding, comparable within an allelic series)"
same,binding signal,[2],"9.37 upbm affinity estimate (log intensity, higher = more binding, comparable within an allelic series)"
ATCCGCAG,binding signal,[1],"9.55 upbm affinity estimate (log intensity, higher = more binding, comparable within an allelic series)"
same,binding signal,[2],"9.47 upbm affinity estimate (log intensity, higher = more binding, comparable within an allelic series)"
GCCCGCGC,binding signal,[1],"9.29 upbm affinity estimate (log intensity, higher = more binding, comparable within an allelic series)"
same,binding signal,[2],"9.27 upbm affinity estimate (log intensity, higher = more binding, comparable within an allelic series)"
GCTAAGTA,binding signal,[1],"12.9 upbm affinity estimate (log intensity, higher = more binding, comparable within an allelic series)"
same,binding signal,[2],"10.4 upbm affinity estimate (log intensity, higher = more binding, comparable within an allelic series)"
CGGCGGCC,binding signal,[1],"9.64 upbm affinity estimate (log intensity, higher = more binding, comparable within an allelic series)"
same,binding signal,[2],"9.33 upbm affinity estimate (log intensity, higher = more binding, comparable within an allelic series)"
CGGGGGCC,binding signal,[1],"9.04 upbm affinity estimate (log intensity, higher = more binding, comparable within an allelic series)"
same,binding signal,[2],"9.04 upbm affinity estimate (log intensity, higher = more binding, comparable within an allelic series)"
CATGTGGG,binding signal,[1],"9.41 upbm affinity estimate (log intensity, higher = more binding, comparable within an allelic series)"
same,binding signal,[2],"9.56 upbm affinity estimate (log intensity, higher = more binding, comparable within an allelic series)"
CGGCGTGA,binding signal,[1],"9.3 upbm affinity estimate (log intensity, higher = more binding, comparable within an allelic series)"
same,binding signal,[2],"9.33 upbm affinity estimate (log intensity, higher = more binding, comparable within an allelic series)"
GGCGTTAC,binding signal,[1],"9.36 upbm affinity estimate (log intensity, higher = more binding, comparable within an allelic series)"
same,binding signal,[2],"9.53 upbm affinity estimate (log intensity, higher = more binding, comparable within an allelic series)"
GACCACTC,binding signal,[1],"12.3 upbm affinity estimate (log intensity, higher = more binding, comparable within an allelic series)"
same,binding signal,[2],"9.92 upbm affinity estimate (log intensity, higher = more binding, comparable within an allelic series)"
GGTGCGAC,binding signal,[1],"9.44 upbm affinity estimate (log intensity, higher = more binding, comparable within an allelic series)"
same,binding signal,[2],"9.43 upbm affinity estimate (log intensity, higher = more binding, comparable within an allelic series)"
CACTCTGG,binding signal,[1],"11.6 upbm affinity estimate (log intensity, higher = more binding, comparable within an allelic series)"
same,binding signal,[2],"9.66 upbm affinity estimate (log intensity, higher = more binding, comparable within an allelic series)"
CGGTGGCC,binding signal,[1],"9.03 upbm affinity estimate (log intensity, higher = more binding, comparable within an allelic series)"
same,binding signal,[2],"9.22 upbm affinity estimate (log intensity, higher = more binding, comparable within an allelic series)"
ACCCAGGC,binding signal,[1],"8.77 upbm affinity estimate (log intensity, higher = more binding, comparable within an allelic series)"
same,binding signal,[2],"9.31 upbm affinity estimate (log intensity, higher = more binding, comparable within an allelic series)"
CACGGGTC,binding signal,[1],"9.25 upbm affinity estimate (log intensity, higher = more binding, comparable within an allelic series)"
same,binding signal,[2],"9.31 upbm affinity estimate (log intensity, higher = more binding, comparable within an allelic series)"
AACCGGAG,binding signal,[1],"9.55 upbm affinity estimate (log intensity, higher = more binding, comparable within an allelic series)"
same,binding signal,[2],"9.32 upbm affinity estimate (log intensity, higher = more binding, comparable within an allelic series)"
CAGATCCC,binding signal,[1],"9.68 upbm affinity estimate (log intensity, higher = more binding, comparable within an allelic series)"
same,binding signal,[2],"9.49 upbm affinity estimate (log intensity, higher = more binding, comparable within an allelic series)"
ACCGTTTG,binding signal,[1],"9.46 upbm affinity estimate (log intensity, higher = more binding, comparable within an allelic series)"
same,binding signal,[2],"9.44 upbm affinity estimate (log intensity, higher = more binding, comparable within an allelic series)"
GTTGATGA,binding signal,[1],"10.9 upbm affinity estimate (log intensity, higher = more binding, comparable within an allelic series)"
same,binding signal,[2],"9.75 upbm affinity estimate (log intensity, higher = more binding, comparable within an allelic series)"
ATCACTCA,binding signal,[1],"12.1 upbm affinity estimate (log intensity, higher = more binding, comparable within an allelic series)"
same,binding signal,[2],"9.9 upbm affinity estimate (log intensity, higher = more binding, comparable within an allelic series)"
GCTATTGA,binding signal,[1],"11.7 upbm affinity estimate (log intensity, higher = more binding, comparable within an allelic series)"
same,binding signal,[2],"9.84 upbm affinity estimate (log intensity, higher = more binding, comparable within an allelic series)"
AGCTGCAG,binding signal,[1],"9.32 upbm affinity estimate (log intensity, higher = more binding, comparable within an allelic series)"
same,binding signal,[2],"9.44 upbm affinity estimate (log intensity, higher = more binding, comparable within an allelic series)"
AGACGCTG,binding signal,[1],"9.21 upbm affinity estimate (log intensity, higher = more binding, comparable within an allelic series)"
same,binding signal,[2],"9.48 upbm affinity estimate (log intensity, higher = more binding, comparable within an allelic series)"
AAGTCATT,binding signal,[1],"11.3 upbm affinity estimate (log intensity, higher = more binding, comparable within an allelic series)"
same,binding signal,[2],"9.8 upbm affinity estimate (log intensity, higher = more binding, comparable within an allelic series)"
AGTGCCAC,binding signal,[1],"11.6 upbm affinity estimate (log intensity, higher = more binding, comparable within an allelic series)"
same,binding signal,[2],"9.9 upbm affinity estimate (log intensity, higher = more binding, comparable within an allelic series)"
CCCGCGTC,binding signal,[1],"9.23 upbm affinity estimate (log intensity, higher = more binding, comparable within an allelic series)"
same,binding signal,[2],"9.39 upbm affinity estimate (log intensity, higher = more binding, comparable within an allelic series)"
ACGGCACG,binding signal,[1],"9.26 upbm affinity estimate (log intensity, higher = more binding, comparable within an allelic series)"
same,binding signal,[2],"9.49 upbm affinity estimate (log intensity, higher = more binding, comparable within an allelic series)"
CCGCGCAC,binding signal,[1],"9.44 upbm affinity estimate (log intensity, higher = more binding, comparable within an allelic series)"
same,binding signal,[2],"9.51 upbm affinity estimate (log intensity, higher = more binding, comparable within an allelic series)"
CCGTTGGC,binding signal,[1],"9.2 upbm affinity estimate (log intensity, higher = more binding, comparable within an allelic series)"
same,binding signal,[2],"9.41 upbm affinity estimate (log intensity, higher = more binding, comparable within an allelic series)"
CCAAGGCA,binding signal,[1],"9.52 upbm affinity estimate (log intensity, higher = more binding, comparable within an allelic series)"
same,binding signal,[2],"9.42 upbm affinity estimate (log intensity, higher = more binding, comparable within an allelic series)"
AGGGACGA,binding signal,[1],"9.37 upbm affinity estimate (log intensity, higher = more binding, comparable within an allelic series)"
same,binding signal,[2],"9.28 upbm affinity estimate (log intensity, higher = more binding, comparable within an allelic series)"
GCATCGGC,binding signal,[1],"9.23 upbm affinity estimate (log intensity, higher = more binding, comparable within an allelic series)"
same,binding signal,[2],"9.43 upbm affinity estimate (log intensity, higher = more binding, comparable within an allelic series)"
TAAGAAGA,binding signal,[1],"11.5 upbm affinity estimate (log intensity, higher = more binding, comparable within an allelic series)"
same,binding signal,[2],"9.88 upbm affinity estimate (log intensity, higher = more binding, comparable within an allelic series)"
CAGGGACG,binding signal,[1],"9.36 upbm affinity estimate (log intensity, higher = more binding, comparable within an allelic series)"
same,binding signal,[2],"9.43 upbm affinity estimate (log intensity, higher = more binding, comparable within an allelic series)"
